# Pin1 inhibitor: inhibitors of human Pin1; Potency, µM (top dose mostly 115 µM), most hits filed as inhibitors; actives 0.009% (n = 390,000); Pin1 FP peptide displacement, HiFluor488, 10 min; Q13526; active = well fitted inhibition curve with a large enough effect in the polarisation, with a control signal flat, not every such curve was filed as active; inconclusive = small, poorly fitted or top-dose-only effect, or effect the other way, or a change in a side signal; inactive = no such curve, though single readings can be large or run the other way; the % refers to the polarisation
# Target sequence (Q13526 whole entry, looked up): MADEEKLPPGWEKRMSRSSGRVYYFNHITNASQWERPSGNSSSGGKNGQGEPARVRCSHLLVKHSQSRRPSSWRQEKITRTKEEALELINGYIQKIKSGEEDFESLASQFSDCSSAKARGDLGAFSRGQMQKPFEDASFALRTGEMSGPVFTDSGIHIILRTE
# PI4K2A inh: inhibitors of human PI4K2A. Q9BTU6. purified PI4K2A, ADP-Glo luminescence, 1 h; active compounds read low. activity change, negative = inhibition, % at 76.9 µM. actives 0.13% (n = 420,000). AID 1346378; in the data active = activity change below about -50%; inconclusive = mostly about -30% to -49%
#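 In this quantitative HTS, ADP production by PI4K2A was quantified luminescently after 1 h at ambient temperature; 100 microM adenosine served as plate-quality control.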
# Tb PGK inh: T. brucei PGK inhibition; P07378; PGK/GAPDH coupled, Kinase-Glo luminescence, 60 min; Potency, µM (titrated, usually from 57.5 µM), actives largely listed as inhibitors; actives 0.043% (n = 380,000); AID 602233; active = well fitted inhibition curve with a large enough effect; inconclusive = small, poorly fitted or top-dose-only effect; inactive = no such curve, though single readings can be large or run the other way; note: nearly all actives have a fitted effect of over 60% in size
# Target sequence (P07378 whole entry, looked up): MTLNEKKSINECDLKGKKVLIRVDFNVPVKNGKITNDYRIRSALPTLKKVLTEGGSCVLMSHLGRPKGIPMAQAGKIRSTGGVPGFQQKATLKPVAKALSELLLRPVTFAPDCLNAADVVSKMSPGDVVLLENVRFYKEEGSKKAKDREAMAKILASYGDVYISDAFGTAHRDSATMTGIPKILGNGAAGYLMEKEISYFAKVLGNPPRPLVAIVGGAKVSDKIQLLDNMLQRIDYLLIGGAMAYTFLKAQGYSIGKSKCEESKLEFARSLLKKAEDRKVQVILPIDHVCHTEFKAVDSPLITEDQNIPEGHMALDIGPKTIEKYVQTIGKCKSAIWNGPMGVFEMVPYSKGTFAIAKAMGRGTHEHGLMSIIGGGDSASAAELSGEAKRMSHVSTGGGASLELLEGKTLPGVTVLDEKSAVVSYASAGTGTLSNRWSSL
#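 Luminescent ATP detection (Kinase-Glo Plus) follows a 60-minute room-temperature incubation, with wells lacking PGK as controls. Buffer: 100 mM TEA (pH 7.6), 5 mM MgCl2, 0.01% Tween-20. Coupling enzyme GAPDH (100 nM final) supplies unstable 1,3-BPG in-well.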
# PI5P4K alpha inh: inhibitors of human PI5P4K alpha. P48426. PI5P4Kalpha enzyme, ADP-Glo luminescence, 60 min; active compounds read low. max response, %. actives 1.2% (n = 330,000); active = max response of -50% or lower; inconclusive = between -30% and -50%; inactive = -30% or higher; note: value at the top dose of about 77 µM
#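 Single end-point luminescence (ADP-Glo) quantified ADP from PI5P4Kalpha turnover; ATP 5 microM final, 1 h at RT, 0.1% CHAPS and 0.28 mM EGTA in HEPES pH 7.4.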
# A number is an active result; n = inactive; u = inconclusive; x = no result shown. Shown is part of a subset that was picked to be rich in hits.
SMILES,Pin1 inhibitor,PI4K2A inh,Tb PGK inh,PI5P4K alpha inh
O=C(CSc1n[nH]c(=O)[nH]c1=O)Nc1ccc2c(c1)C(=O)c1ccccc1C2=O,x,n,u,-58.6
O=C1NC[C@@H](Cc2ccc(O)cc2)N(CCc2cc(C(F)(F)F)cc(C(F)(F)F)c2)C1=O,x,n,x,-68
O=C1CCc2cc(S(=O)(=O)Nc3ccc(Cl)c(Cl)c3)ccc2N1,n,x,x,x
CC(=O)c1c(C)[nH]c(C(=O)OCC(=O)Nc2ncc(Cl)c(C)c2Cl)c1C,n,n,n,-54
COc1cccc2c1nc(C)c1cc(C)oc12,n,n,n,n
COc1ccc(C2c3c(N)nc(CCCc4ccccc4)nc3Oc3ccc4ccccc4c32)cc1OC (centres undefined),n,x,x,x
CC(=O)Nc1ccc(Nc2ccc3cc(S(=O)(=O)N4CCCCC4)ccc3n2)cc1,n,n,n,x
O=c1c2cc(C(F)(F)F)ccc2sn1-c1ccccc1,x,n,n,-102.2
c1ccc(-c2ccc(-c3nc(-c4ccccn4)no3)cc2)cc1,n,-94,x,x
Cc1ccc(C(=O)c2coc3cc([N+](=O)[O-])c(O)c([N+](=O)[O-])c23)cc1,u,n,n,-81.7
Cc1nc(SCC(=O)c2cccc([N+](=O)[O-])c2)n[nH]1,n,n,n,-63
Cc1ccccc1NC(=O)CSc1nnc(-c2ccco2)n1N,n,n,n,n
Nc1nc(Cl)nc2c1ncn2[C@@H]1O[C@H](COP(=O)(O)OP(=O)(O)OP(=O)(O)O)[C@@H](O)[C@H]1O,x,n,x,x
COc1cc(NC(=O)CSc2ncnc3sc4c(c23)CCC(C)C4)c(C(=O)O)cc1OC (centres undefined),n,n,n,n
O=C(N/N=C/c1ccc2ncccc2c1)c1ccco1,n,n,n,-76.7
COc1ccc2c(c1)Oc1ncn(CCN3CCOCC3)c(=N)c1C2c1ccc(OC)c(OC)c1 (centres undefined),n,x,x,x
Cc1ccc(-c2onc3ccc(C(=O)/C=C/N(C)C)cc23)cc1,n,n,n,u
Cc1ccc(-n2nc(-c3ccco3)cc2C(=O)O)cc1,u,n,n,-51
COc1cccc(C2c3c(ncn(-c4ccccn4)c3=N)Oc3ccc4ccccc4c32)c1 (centres undefined),n,x,x,x
CC(C)(C)OC(=O)NCCCCC1=CC2=CC(=O)C(C)(O)C(=O)C2=CO1 (centres undefined),n,n,n,-80
CC(C)c1ccc(Nc2n[nH]c(=S)s2)cc1,x,n,x,-65
CCOC(=O)COc1ccc(Br)cc1/C=C\c1[nH]c(=O)[nH]c(=O)c1[N+](=O)[O-],n,n,n,-74
O=C(/C=C/c1cc[n+](CC(=O)c2ccc3cccc4c3c2CC4)cc1)c1ccc2cccc3c2c1CC3,u,n,n,-69
CCCN1C(=O)/C(=C/c2ccco2)SC1=Nc1ccc(OC)cc1,n,n,n,n
CCOC(=O)C(=O)CCc1ccccc1,x,n,x,x
SMILES,Pin1 inhibitor,PI4K2A inh,Tb PGK inh,PI5P4K alpha inh
O=S(=O)(c1ccc2c(c1)OCCO2)N1CCN(S(=O)(=O)c2ccc3nc(Cl)c(Cl)nc3c2)CC1,n,x,x,x
O=C(O)c1cc(-c2ccc(N3CCOCC3)cc2)nn1-c1ccc(F)cc1,n,n,n,n
COc1ccc(/C=N/Nc2snc(SC)c2C#N)cc1OC,u,-54,n,n
Oc1ccc(/C=N/NC(=S)N/N=C/c2ccc(O)cc2)cc1,n,n,n,-51
Cc1ccc(S(=O)(=O)NCC(=O)OCC(=O)c2ccc(Br)s2)cc1,n,n,n,-51.5
Cc1occc1C(=O)N/N=C/c1ccc(OCc2ccccc2)cc1,n,n,n,n
Cc1cccc(-c2nn(-c3ccccc3)cc2CNCCO)c1,n,x,x,x
CCN(CC)S(=O)(=O)c1cccc2cc(C(=O)O)c(O)cc12,n,n,n,-67
COc1cc(/C=N/NC(N)=O)cc([N+](=O)[O-])c1O,u,n,n,-55.7
COc1ccc(-c2ccc(SC)nn2)cc1,n,-72,u,u
N#CCC(=O)Nc1ccc(C(=O)OCC(=O)c2ccc3c(c2)OCCO3)cc1,u,n,n,-74.2
CN(C)S(=O)(=O)c1cc(NC(=O)COC(=O)/C=C/c2ccco2)ccc1Cl,u,n,u,-71
COc1cccc(/C=N/NC(=S)Nc2cccc(S(=O)(=O)N(C)C)c2)c1,u,n,n,n
O=c1c2ccccc2sn1-c1ccc(S(=O)(=O)N2CCCC2)cc1,n,n,n,x
O=C(O)c1cccc(-n2c(/C=C/c3ccccc3)nc3ccccc3c2=O)c1,n,n,n,n
O=C1O[C@H](CO)[C@@H](O)[C@H](O)[C@H]1O,n,n,n,n
CCN(CC)S(=O)(=O)c1ccc(N=NC2=C(O)CCCC2=O)cc1,n,n,n,n
O=C1NC(=Nc2ccccc2)S/C1=C\c1cccnc1,n,n,n,u
CCOC(=O)c1ccc(N2N=C(C)/C(=C/C=C/c3ccco3)C2=O)cc1,n,n,n,n
N#CC1=C(N)n2c(s/c(=C\c3cccs3)c2=O)=C(C#N)C1c1cccs1 (centres undefined),u,n,n,-56
O=C(c1cc(-c2ccco2)nn1-c1cccc(Cl)c1)N1CCCCC1,n,n,n,-82
COc1ccc(Cl)cc1S(=O)(=O)N1CCN(S(=O)(=O)c2ccc3c(c2)OCCO3)CC1,n,x,x,x
CCN(CC)S(=O)(=O)c1ccc(N=Nc2c(N)[nH]c(=O)[nH]c2=O)cc1,n,n,n,-67
CC(=O)N1CCN(c2nc(-c3ccc(Br)cc3)cs2)CC1,n,x,x,x
COc1cccc(-c2nnc3n2N=C(c2ccc(OC)cc2OC)CS3)c1,n,x,x,x
SMILES,Pin1 inhibitor,PI4K2A inh,Tb PGK inh,PI5P4K alpha inh
CC(=O)Nc1ccc2c(=O)n(-c3ccccc3)sc2c1,x,n,n,-105
Cc1cc(C)c(C#N)c(SCc2ccc(F)cc2)n1,n,n,n,n
COc1ccc(S(=O)(=O)N2CCC(C(=O)NCc3ccncc3)CC2)cc1C,n,n,n,n
Cc1cccc(Nc2nc(N)c(C#N)c(CC#N)c2C#N)c1,n,n,n,-54
Cc1ccsc1C(=O)N/N=C/c1ccc2c(c1)OCO2,n,-53.6,u,n
O=c1[nH]sc2ccccc12,n,n,n,-92.7
COc1cccc(CNC(=O)Cn2c(=O)cc(C)c3c(C)nn(C)c32)c1OC,n,n,n,x
O=c1ccsc2ccccc12,n,n,n,n
N#CC1=C(N)n2c(s/c(=C\c3ccco3)c2=O)=C(C#N)C1c1ccco1 (centres undefined),u,n,u,-70
Cc1nc(Nc2ccc(Cl)cc2Cl)sc1C(=O)Nc1ccccc1,n,n,n,n
Cc1ccnc(N2C(=O)c3ccccc3C2O)c1 (centres undefined),n,n,u,-58.0
Cc1cccc(NC(=O)CN2C(=O)S/C(=C\c3ccc(-c4cccc(C(=O)O)c4C)o3)C2=O)c1,u,n,n,n
COc1cccc2cc(-c3nc(-c4ccccc4)c(C)s3)c(=O)oc12,n,x,x,x
O=C(CO)[C@@H](O)[C@H](O)[C@@H](O)CO,x,n,x,x
COc1ccc(C2Nc3ccccc3C(=O)N2Cc2ccccc2C)cc1COc1ccc(NC(C)=O)cc1 (centres undefined),n,x,x,x
